This note sets out measurements from ChEMBL document CHEMBL3988442, “University of Dundee, Small-Polar-MMV Screening Library” (2021).

Out of some 48,000 compounds screened, about 13,000 (27%) showed an effect of 50% or more. The list shows a part of the results.

The assay concerns Wolbachia pipientis. Briefly: Anti-Wolbachia Cell-Based Screen. The note with it: 5 µM. It counts as functional. More on the design: scale not given: in the data most compounds retested in dose-response had high values.
Consider `CCc1cc(NC2CCS(=O)(=O)C2)nc(N2CCCCC2)n1` (stereo unspecified), for which the “Percent Effect” value was -10.03%.
With `CC1=Nc2c(c(=O)[nH]n2C(C)C)C(c2ccccc2)S1` (stereo unspecified), the “Percent Effect” value was 3.045%.
Turning to `CCn1nc(C)c2nc(C(C)C)nc(NCCCO)c21`, the “Percent Effect” value is 5.791%.
Under `O=C(NCCN1CCCC1)c1cc2c(s1)CCN2c1ncccn1` stands 97.7%; under `c1ccc(CN2CCOC3(CCCN(c4nccs4)C3)C2)cc1` (stereo unspecified), -0.1767%.
`Cn1nccc1C1CCN(Cc2csc(-c3ncccn3)n2)CC1`: the “Percent Effect” value is 5.984%.
In the case of `N#Cc1cc(NS(=O)(=O)CC2CCCCO2)ccc1F` (stereo unspecified), the “Percent Effect” value is given as -2.711%.
Under `O=C(O)C(F)(F)F.O=C(O)C(F)(F)F.c1csc(CN2CCCC3(COCCN(Cc4c[nH]nn4)C3)C2)c1` (stereo unspecified) stands -6.971%; under `CN(C)S(=O)(=O)N1CCC2(CC1)CC(Oc1ccccn1)CO2.O=C(O)C(F)(F)F` (stereo unspecified), -11.89%.
To `c1cc(CN2CCCn3nnc(COCC4CC4)c3C2)ccn1` belongs -2.908%.
To `COCCCC1(CO)CCCN(Cc2ccc(F)c(OC)c2)C1` (stereo unspecified) belongs -7.879%.
`Cc1cc(-c2cccnc2)nc(C2CCCN2S(C)(=O)=O)n1` (stereo unspecified): the “Percent Effect” value is 97.49%.
Under `O=C(O)Cc1cccc(-n2ccnc2-c2ccc(Cl)s2)c1` stands 1.594%; under `CCn1cc(S(=O)(=O)N2CCCC3(CC=CNC3=O)C2)cn1` (stereo unspecified), 97.1%.
`Cc1noc(C)c1S(=O)(=O)N1CCc2nc(C3CCNCC3)ncc2C1.Cl`: the “Percent Effect” value amounted to 92.39%.
Under `CNc1cc(C2CCCN(C(=O)c3ccc(=O)[nH]n3)C2)ccn1` (stereo unspecified) stands 169.1%; under `O=C(NC1CC1)c1cc(NC(=O)N2CCCC(O)C2)ccc1Cl` (stereo unspecified), -7.994%; under `CC(NC(=O)NCCCn1cccn1)c1cccnc1` (stereo unspecified), 14.81%.
Under `CC(=O)NCC(=O)N1CCOCC(Cc2ccc3c(ccn3C)c2)C1` (stereo unspecified) stands 143.9%; under `Cc1cc(F)ccc1OC1(C(=O)O)CCN(Cc2c[nH]cn2)CC1`, -1.435%.
With `CC(C)C(C)NC(=O)Nc1ccc(CC(N)=O)cc1` (stereo unspecified), the “Percent Effect” value is reported as 98.71%.
Under `CCc1ncc(C(=O)N2CCN(Cc3ncccc3C)CC2)cn1` stands 86.86%; under `CCC1(c2ccc(NS(=O)(=O)c3ccc(Cl)s3)cc2)CCC(=O)NC1=O` (stereo unspecified), 13.42%; under `O=C(NCCNc1ncccn1)c1ccc(Cl)s1`, 24.49%.
Under `CC(C)C1CN(S(=O)(=O)C2CC2)CCCN1Cc1ccc(F)cc1` (stereo unspecified) stands -0.9864%; under `O=C(CSCc1ccncc1)N(Cc1ccsc1)C1CC1`, 10.91%.
Under `CS(=O)(=O)N1CCCC(Cc2ccnc3ccncc23)CC1` (stereo unspecified) stands 72.88%; under `Cc1cc(NCC(=O)N(C)C)c(C(N)=O)cc1F`, 4.75%.
For `Cc1occc1C(=O)N1CC[C@@H]2[C@@H](CO[C@H]2CNS(C)(=O)=O)C1`, the “Percent Effect” value is given as -7.18%.
Under `CCn1ccnc1CN1C[C@@H](CN2CCCC2)[C@@H](CO)C1` stands -1.438%; under `COc1cccc(-n2cc(-c3ccnc(N[C@@H](CO)C(C)C)n3)cn2)c1`, -10.41%; under `Cc1nn(C)cc1-c1ccnc(NCCN)n1`, 0.4357%.
Take `CCS(=O)(=O)c1ccccc1N1CCC(NC(=O)NC2CCCC2)CC1`: the “Percent Effect” value is reported as -4.776%.
To `Cc1ccccc1CNC(=O)N1CCC(n2cncn2)CC1` belongs 111.6%; to `CCN1CCCC1CNCc1cc2cc3c(cc2[nH]c1=O)OCCO3` (stereo unspecified), 90.42%; to `CCC(C)NC(=O)Cn1ncc2c1c(C)nn2CC` (stereo unspecified), 78.16%.
To `O=C(CCNC(=O)c1ccoc1)Nc1ccccc1F` belongs -1.29%.
Under `O=C(CN1CCCC(Cn2cncn2)C1)NCc1ccco1` (stereo unspecified) stands 1.739%; under `CC(=O)c1cc(CN2C[C@@H](CN3CCC(O)CC3)[C@@H](CO)C2)n(C)c1`, 12.27%; under `Cn1cc(C(=O)N2CCCC(Cc3cccc4ncccc34)C2)cn1` (stereo unspecified), 153.9%.
In the case of `CCN(CC)C1COc2ccc(Br)cc2C1=O` (stereo unspecified), the “Percent Effect” value is 104.3%.
With `Cc1cc(C)n(CC2CCCCN2CCCS(=O)(=O)N(C)C)n1` (stereo unspecified), the “Percent Effect” value is listed as 4.04%.
Under `CC(C)=CCN1CC2(CCN(C(=O)CCn3ccnc3C)CC2)CC1=O` stands 86.66%.
Consider `O=C(NCCc1ccc(F)cc1)C1CN(C(=O)Cn2cncn2)C1`, for which the “Percent Effect” value is listed as 163.3%.
Take `CN1CCC(NC(=O)c2cc(C3CCCCC3)nc3ccccc23)CC1`: the “Percent Effect” value is given as 113.5%.
For the molecule `O=C(NCCc1ccsc1)c1ccoc1`, the “Percent Effect” value is 7.959%.
To `COCCC(=O)N1CCC2(CN(Cc3ccc(OC)c(F)c3)C2)C1` belongs 5.323%; to `COCCc1noc(C2CCN(S(=O)(=O)c3cccs3)CC2)n1`, -5.417%; to `O=C(COC1CCCCC1)N1CCN(C(=O)Cc2ccccn2)CC1`, -7.801%.
For `O=C1CC(C(=O)NCc2ccccc2Oc2ccccc2F)CCN1` (stereo unspecified), the “Percent Effect” value came out at 91.68%.
To `CC(Sc1nnc(C2CC2)n1CC(N)=O)c1ccc(F)c(Cl)c1` (stereo unspecified) belongs -2.548%.
On to `CCN1CCN(c2ncnc3c2CCN(C(=O)C2CC2)C3)CC1`, for which the “Percent Effect” value is -21.72%.
To `CC(C)(C)NC(=O)C[C@@H]1CCNC[C@@H]1Cc1cc(C(C)(C)C)on1` belongs -4.858%.
On to `Cc1cc(N(C)C)nc(C2CCNC2)n1.Cl.Cl` (stereo unspecified), for which the “Percent Effect” value turned out to be 120.8%.
Under `Cc1cnn(CCC(=O)NS(=O)(=O)N2CCCc3ccccc32)c1` stands 4.859%.
Take `CN(Cc1noc2c1CCCC2)C(=O)CN1C(=O)COc2ccccc21`: the “Percent Effect” value is -4.066%.
To `COCC1CN(Cc2ccncc2)Cc2nn(CC3CC3)cc21.O=C(O)C(F)(F)F.O=C(O)C(F)(F)F` (stereo unspecified) belongs -9.02%; to `Cn1cc(N2CCN(c3ccc(C#N)c(Cl)c3)CC2=O)cn1`, -30.5%.
To `c1cnc2c(c1)nc1n2[C@@H](CNCc2nccs2)COC1` belongs -1.802%; to `Cl.O=C(NCC1CCC2(CCNCC2)CO1)c1cnccn1` (stereo unspecified), 3.528%.
To `Cc1ccc2cccc(C(=O)NCC3CCN(C(C)C)C3)c2n1` (stereo unspecified) belongs -2.471%; to `Cn1ccnc1C(O)(CCNCc1ccco1)C(F)(F)F` (stereo unspecified), -13.62%.
For `CCNc1cc2c(nn1)CCN(C(=O)Cc1ccc3c(c1)CCO3)C2`, the “Percent Effect” value came out at -18.57%.
To `COc1c(C)cnc(CSc2nnc(C)s2)c1C` belongs 6.724%; to `Cc1nn(C)c(C)c1OCC(=O)N1CCCC1`, -17.38%; to `Cc1ccccc1Oc1ncccc1CNS(C)(=O)=O`, -1.022%.
